# Screens deposited in PubChem BioAssay by The Scripps Research Institute Molecular Screening Center.
# A selection: hits, their analogues and other compounds. The true share with any hit is near 2.3%.
# GSTO1 counter: inhibitors of recombinant GSTO1, primary screen, counter-screen for RBBP9 inhibitor project, biochemical, fluorescence polarization. Glutathione S-transferase omega-1 (Homo sapiens), P78417. activity-based probe fluorescence polarization. inhibition, % at 5.96 µM. 300,000 tested, 1.1% active;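 active means inhibition above the campaign mean inhibition plus 3 SD, cut at about 35% in these data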;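 further: 0% = GSTO1-1 with DMSO and 100% = wells lacking GSTO1-1 enzyme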
# pPAFAH inh: pPAFAH enzyme inhibitors, primary screen, biochemical, fluorescence polarization, human; recombinant pPAFAH, FP-rhodamine probe fluorescence polarization; AID 463082, 2010; Platelet-activating factor acetylhydrolase (Homo sapiens), Q13093; 330,000 tested, 1.5% active; inhibition, % at 3.39 µM;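 active means inhibition above the mean inhibition across the screen plus 3 SD, cut at about 25% in these data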;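 further: inhibitors block binding of the rhodamine activity-based probe so polarization drops; 0% = enzyme with DMSO and 100% = wells lacking pPAFAH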
# Fam108B inh: mouse Fam108B serine hydrolase inhibitors, primary screen, counter-screen for RBBP9 inhibitor project, biochemical, fluorescence polarization | recombinant Fam108B, FP-Rh probe fluorescence polarization | inhibition, % at 9.51 µM | AID 1947, 2009 | 300,000 tested, 0.33% active;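 active means inhibition above the screen mean inhibition plus 3 SD, computed separately per campaign, cut at about 18% in these data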;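 further: inhibitors lower polarization as less probe binds the enzyme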
# PAD4 FP inh: human PAD4 inhibitors, primary screen, biochemical, fluorescence polarization, 1536-well format | Protein-arginine deiminase type-4 (Homo sapiens), Q9UM07 | recombinant PAD4, RCA probe fluorescence polarization | inhibition, % at 6.36 µM | 330,000 tested, 0.41% active;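 active means percent inhibition above a cutoff equal to the mean of all tested compounds plus 3 SD, cut at about 15% in these data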;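 further: 0% = PAD4 with RCA probe and DMSO and 100% = probe without PAD4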
# PME-1 primary: PME-1 inhibitors via competitive probe labeling, primary screen, biochemical, fluorescence polarization, FP-Rh probe, HTS. Protein phosphatase methylesterase 1 (Homo sapiens), Q9Y570. recombinant PME-1. inhibition, % at 5.9 µM. 320,000 tested, 0.53% active. AID 2130, 2009;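 active means inhibition above the campaign mean of all compounds plus 3 SD, cut at about 26% in these data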;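 further: competitive labeling of PME-1 active site by serine hydrolase directed probe; 0% = PME-1 with DMSO and 100% = wells lacking PME-1 enzyme; inhibitors block probe labeling so polarization falls and inhibition rises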
# Target sequence (Q9Y570 whole entry, looked up): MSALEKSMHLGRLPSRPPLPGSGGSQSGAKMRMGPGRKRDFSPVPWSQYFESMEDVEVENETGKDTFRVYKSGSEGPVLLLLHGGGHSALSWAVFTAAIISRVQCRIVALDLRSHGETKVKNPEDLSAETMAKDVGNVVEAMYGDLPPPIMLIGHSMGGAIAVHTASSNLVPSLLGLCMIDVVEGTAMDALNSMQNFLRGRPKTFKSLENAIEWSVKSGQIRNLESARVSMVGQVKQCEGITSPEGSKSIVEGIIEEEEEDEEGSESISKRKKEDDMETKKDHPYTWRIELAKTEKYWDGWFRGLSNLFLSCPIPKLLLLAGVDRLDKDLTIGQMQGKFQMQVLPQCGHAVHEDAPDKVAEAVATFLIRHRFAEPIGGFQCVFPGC
# * hit, by the source's call; . = no result shown.
SMILES,GSTO1 counter,pPAFAH inh,Fam108B inh,PAD4 FP inh,PME-1 primary
COc1ccc(NC(=O)NC(C)(C(F)(F)F)C(F)(F)F)cc1,7,0,2,4,-3
Nn1c(SCC(=O)N2CCN(S(=O)(=O)c3ccccc3)CC2)nnc1-c1cccs1,0,4,2,1,0
CC/C(=N/Nc1cccc(C)c1)c1cnnc(SC)n1,50*,3,-3,-12,5
Nc1ccc(O)cc1C(=O)OCC(=O)C12CC3CC(CC(C3)C1)C2,16,29*,6,0,0
O=C(OCc1c(Cl)cccc1Cl)c1cccnc1Cl,-2,32*,6,-4,-6
Cc1ccc(-c2nc(SCC(=O)N(C)c3c(N)n(Cc4ccccc4)c(=O)[nH]c3=O)n[nH]2)cc1,-3,2,-3,1,4
CCN(CC)c1ccc(/C=N/NC(=S)NCc2ccco2)cc1,7,29*,3,0,2
COc1ccccc1N1CCN(Cc2cc(Br)c(O)c3ncccc23)CC1,0,30*,7,-18,8
COc1ccc(NS(=O)(=O)c2cc(NC(=O)Cc3c(F)cccc3Cl)ccc2OC)cc1,.,1,.,-4,-17
CCN(Cc1ccccc1)c1ccc(N=Nc2nn(C)c(C)c2[N+](=O)[O-])cc1,14,25*,9,3,10
COc1ccc(OC)c(/C=N/NC(=O)CCc2c(C)n[nH]c2C)c1,-2,1,0,-4,3
CC(C)(C)NC(=O)NC(=O)CSc1nnc(COc2ccccc2Cl)o1,36*,5,0,0,6
COC(C[C@H]1O[C@@H]1[C@H](O)COCc1ccccc1)OC,.,1,.,-7,-5
Cn1c(=O)c2[nH]c(N3CCN(c4ccccn4)CC3)nc2n(C)c1=O,6,5,2,1,-3
COc1ccc(C2C(C#N)=C(N)OC3=C2C(=O)CC(C)(C)C3)cc1Cn1nc(C)c([N+](=O)[O-])c1C (centres undefined),1,-6,3,-3,2
CCOc1cc(/C=N/NC(=O)c2cc(-c3cccnc3)nc3ccccc23)ccc1O,0,6,3,-3,6
Cc1nc2scc(-c3cccs3)c2c(=O)o1,5,7,4,0,0
Cc1ccc(NC(=O)CSc2nnc(CNC(=O)c3ccco3)n2C)cc1C,12,4,3,-1,2
CCCN(CCO)C1CCN(CCc2ccccc2)CC1,1,9,-5,5,-9
COc1cc([C@@H]2Oc3cc(C4Oc5cc(O)cc(O)c5C(=O)[C@H]4O)ccc3O[C@H]2CO)ccc1O (some centres undefined),18,35*,8,-4,-1
O=C(CCc1nc2ccccc2c(=O)[nH]1)Nc1nnc(SCc2ccc(F)cc2)s1,-3,4,-17,-1,-3
O=C(CCC1CCCCC1)NNC(=O)NC12CC3CC(CC(C3)C1)C2,2,7,-1,1,2
CCOc1cccc(N)c1,.,-10,.,-3,-6
CCOc1cc(-c2cc(-c3ccc(N)cc3)nc(N)c2C#N)ccc1O,-22,19,14,-2,41*
CC/C(=N/Nc1ccc(Cl)cc1)c1cnnc(SC)n1,50*,0,1,-2,2
SMILES,GSTO1 counter,pPAFAH inh,Fam108B inh,PAD4 FP inh,PME-1 primary
Clc1ccc(CNc2ccc(CNc3ncn[nH]3)cc2)cc1,0,1,-3,-2,-9
CN(C)CCO[C@@H](c1ccc(Cl)cc1)c1ccccn1,3,27*,-2,-3,-4
COc1cc2c(cc1NC(=S)Nc1ccccc1C)oc1ccccc12,-5,5,5,-6,6
Cc1ccccc1/C=C1\SC(=S)N(/N=C/c2cc([N+](=O)[O-])ccc2O)C1=O,35*,8,3,3,9
CCOC(=O)C1=C(C)NC(SCC(N)=O)=C(C#N)C1c1cccs1 (centres undefined),4,4,1,-6,0
CCCN(CC(=O)Nc1ccccc1C)C(=O)COc1c(Cl)cccc1Cl,9,0,3,3,2
Cc1ccc(S(=O)(=O)N2CCC(=O)N(CCOCc3ccc(Cl)cc3)CC2)cc1,0,32*,4,-4,4
CCN(CC)S(=O)(=O)c1cc(NC(=O)C(C)OC(=O)c2[nH]c(C)c(C(C)=O)c2C)ccc1C (centres undefined),-3,3,-4,5,1
CCn1c(CNC(=O)COc2ccc(C(C)C)cc2)nnc1SCC(=O)Nc1ccccc1C(C)C,4,30*,-3,5,2
CCN(CCNS(=O)(=O)c1ccc2c(c1)oc(=O)n2C)c1ccccc1,11,-1,4,-2,1
O=c1c2ccccc2nc(/C=C/c2c[nH]c3ccccc23)n1CCO,-4,3,4,-1,47*
Cc1ccc(OCCC(=O)OCC(=O)NCc2ccccc2)cc1,9,30*,-3,-3,-3
COc1ccc(NC(=O)Cc2cccc(F)c2)cc1S(=O)(=O)Nc1ccccc1Cl,-8,30*,-4,-7,1
Cc1ccc(C(=O)OCC(=O)NCCc2ccccc2)cc1C,.,13,.,-3,8
Cc1cc(C)n(-c2ccc(C(=O)N3CCC(CO)(Cc4ccccc4)CC3)cc2)n1,1,1,0,0,2
Cc1ccc(NS(=O)(=O)c2ccc(CCC(=O)NCCO)cc2)cc1,5,25*,-5,3,2
C=CCOc1ccc(CNCC2CCCO2)cc1 (centres undefined),-3,2,-8,-2,2
COc1cc(C(=O)NCc2nnc(SCC(=O)Nc3cccc(C(F)(F)F)c3)o2)cc(OC)c1OC,4,3,4,-3,0
CCCCC1=CC2=CC(=O)C(C)(O)C(=O)C2=CO1 (centres undefined),25,41*,4,-5,6
CN1/C(=C/C=C(C#N)C#N)C(C)(C)c2ccccc21,11,0,-57,2,51*
Cn1c(=O)[nH]c(=O)c2c1nc(N/N=C/C(Br)=C/c1ccccc1)n2CCO,35*,-2,-3,-1,1
Cc1cccc(NS(=O)(=O)c2cccc(C(=O)NCCCN3CCCC3=O)c2)c1,-6,28*,2,-2,-1
